# TRHR PAM: qHTS for Small Molecule Agonists and Allosteric Enhancers of Human TRH Receptor: Primary Screen for Enhancers; AID 493056, 2011; TRHR cells, fluo-8 calcium fluorescence, EC20 TRH enhancement; enhancement, % at 2 µM; hit rate 0.66% among 360,000; Thyrotropin-releasing hormone receptor (Homo sapiens), P34981; in the data active = enhancement above about 30%; note: 0% is about no effect
#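 TRHR-expressing cells loaded with fluo-8 calcium dye were read kinetically (ex 480/em 530) during compound addition, then stimulated with an EC20 of TRH (10 nM final). Enhancement of the Gq-mediated intracellular calcium response was scored.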
# D1 PAM: Potentiators of Human D1 Dopamine Receptor: qHTS; hit rate 0.036% among 360,000; HEK293 TREx D1 cells, calcium flux, dopamine EC20 potentiation; AID 504651, 2011; potentiation, % at 10 µM; in the data active = potentiation above about 30%; note: 0% is about no effect
# Target sequence (P21728 whole entry, looked up): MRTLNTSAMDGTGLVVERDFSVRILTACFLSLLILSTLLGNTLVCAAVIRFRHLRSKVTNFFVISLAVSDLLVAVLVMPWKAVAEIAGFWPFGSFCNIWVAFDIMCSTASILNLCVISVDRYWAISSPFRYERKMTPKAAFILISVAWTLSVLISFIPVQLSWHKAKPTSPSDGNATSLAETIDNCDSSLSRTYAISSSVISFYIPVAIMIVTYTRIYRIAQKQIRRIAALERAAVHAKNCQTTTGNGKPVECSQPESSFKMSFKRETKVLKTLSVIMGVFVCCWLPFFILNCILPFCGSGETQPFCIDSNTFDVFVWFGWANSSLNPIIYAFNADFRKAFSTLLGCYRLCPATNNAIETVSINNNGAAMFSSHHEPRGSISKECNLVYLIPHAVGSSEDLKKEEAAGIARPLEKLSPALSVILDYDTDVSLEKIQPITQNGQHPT
# Epigenetic derep: Quantitative High-Throughput Screen for Regulators of Epigenetic Control; murine LDR cells, GFP reporter derepression, 30 h; Potency, µM (top dose mostly 53.9 µM), without a hit: at the top dose GFP activation, actives largely listed as activators; hit rate 0.2% among 280,000; AID 1865, 2009; active = well fitted activation curve with a large enough effect; inconclusive = small, poorly fitted or top-dose-only effect; note: potency is the fitted concentration of half-maximal effect; % of control where 0% means no effect; nearly all actives have a fitted effect of over 60% in size
#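 Murine LDR cells carrying a silenced, genomically integrated CMV-driven GFP reporter were exposed to compound for 30 hours at 37 C. After PBS washes, GFP-positive cells (20–120 um objects) were counted by laser-scanning microplate cytometry.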
# TRHR ag: qHTS for Small Molecule Agonists and Allosteric Enhancers of Human TRH Receptor: Primary Screen for Agonists. hit rate 0.18% among 360,000. TRHR cells, calcium flux fluo-8, FDSS agonist mode. activation, % at 2 µM. AID 493084, 2011. Thyrotropin-releasing hormone receptor (Homo sapiens), P34981; note: 0% is about no effect
#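 TRHR-expressing cells, plated overnight in medium with 10% serum, were loaded with fluo-8 calcium dye at room temperature. After a 10 s baseline, library compound was pin-added and calcium release was recorded kinetically (ex 480/em 530) as agonist response.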
# D1 antag: Antagonist of Human D 1 Dopamine Receptor: qHTS. hit rate 3.2% among 360,000. D(1A) dopamine receptor (Homo sapiens), P21728. AID 504652, 2011. HEK293 TREx D1 cells, calcium flux, dopamine EC80; active compounds read low. activity change, negative = inhibition, % at 10 µM; in the data active = activity change below about -30%; note: % is set by controls: 0 for no effect and ±100 for the full control effect
#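 Kinetic fluorescence of a calcium dye serves as the read-out. D1-expressing Hek293 Trex cells, induced overnight at 30 C, are exposed to compound for 180 s before an EC80 dopamine addition, then read 180 s further.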
# D1 agonist: Allosteric Agonists of the Human D1 Dopamine Receptor: qHTS | D(1A) dopamine receptor (Homo sapiens), P21728 | HEK293 T-REx D1 cells, calcium flux, agonist mode | activation, % at 2 µM | hit rate 1% among 360,000; note: 0% is about no effect
#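 Tetracycline-induced HEK293 TREx D1 cells, force-coupled to calcium signalling, were dye-loaded with a no-wash calcium kit. Compound was pin-added after a 10 s baseline. Fluorescence was read kinetically at 1 cycle/s for 180 s, with calcium rises flagged as agonism.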
# * hit, by the source's call; ? = inconclusive; nt = no result given; [ ] = remark or other dose. The list is not random: actives were taken first. Their share in the collection is about 4.6%. Cut-off read from the data, not from the text of the source, unless noted: active = activation above about 30%; inactive = the rest.
SMILES,TRHR PAM,D1 PAM,Epigenetic derep,TRHR ag,D1 antag,D1 agonist
O=C(CC1SC(=NC2CCCCC2)NC1=O)Nc1ccccc1 (centres undefined),-1,-3,-1%,0,-6,1
N#C/C(=C\c1ccc(OCc2ccc(Cl)cc2Cl)cc1)c1nc2ccccc2[nH]1,3,1,?,-1,16,20
COc1cc(Cl)c(C)cc1NC(=O)c1cnn(-c2ccc(F)cc2F)c1C1CCN(C(=O)OC(C)(C)C)CC1,15,-5,0%,1,-41*,0
COc1ccc(N(CC(=O)Nc2ccc(C)cn2)S(=O)(=O)c2c(C)noc2C)cc1,7,-4,0%,0,-80*,0
COc1ccc(-n2c(/C=C/c3cccc(C(F)(F)F)c3)nc3ccccc3c2=O)cc1Cl,-3,2,4%,0,11,4
O=C(O)c1ccc(NS(=O)(=O)c2ccsc2C(=O)O)c(O)c1,nt,nt,1%,nt,nt,nt
CC(C)CCn1c(N2CCOCC2)nc2c1c(=O)n(CC(N)=O)c(=O)n2C,6,-10,-1%,1,-58*,1
Cc1cc(N/N=C/c2ccc([N+](=O)[O-])o2)nc2ccccc12,7,1,6.3µM*,21,2,48*
CC1CCCC(NCC(O)COC(c2ccc(F)cc2)c2ccc(F)cc2)C1C (centres undefined),-3,-8,12%,2,17,63*
COc1cccc(NC(=O)c2sc3nc(C)c(C(=O)Nc4ccc(C)cc4C)c(-c4ccccc4Cl)c3c2N)c1,-2,0,0%,1,-31*,10
COc1cc(CNC(=O)c2ccc3c(c2)c(C)c(C)n3Cc2cccc(C)c2)cc(OC)c1OC,0,-5,?,0,-21,7
CCOC(=O)c1cc(C)n(CC2CCC(C(=O)Nc3ccc(Cl)cc3)CC2)c1C (centres undefined),10,-3,0%,1,-34*,8
CCOc1ccc(-c2cc3c(=O)n(CC(=O)Nc4c(C)cccc4C)ccn3n2)cc1,3,-1,-7%,1,-18,-1
Cc1onc(-c2ccccc2)c1C(=O)OCC(=O)Nc1ccc(C#N)cc1,-7,-2,nt,0,-31*,10
CCOC(=O)C1=C(COC(=O)/C=C/c2cc(OC)c(OC)c(OC)c2)NC(=O)NC1C (centres undefined),0,-5,nt,0,-39*,1
O=C(NCC1(c2ccccc2)CCCC1)C(=O)Nc1cccc(Br)c1,5,-3,4%,1,-29,-1
COc1ccc(CCNC(=O)c2ccc(CS(=O)(=O)c3ccc(Cl)cc3)o2)cc1OC,-8,-2,0%,0,-2,10
O=C(C1CCN(CCCc2ccccc2)CC1)N(CCc1ccccc1)Cc1ccccc1,0,-2,-8%,0,-45*,26
O=C(COc1ccc(Cl)cc1)NCCc1csc(-c2ccc(C(F)(F)F)cc2)n1,11,-3,0%,1,-36*,10
Cc1ccc(-n2c(=O)c3c(c4cc(C)ccc4n3C)n(CC(=O)N3CCCC3)c2=O)cc1,-3,1,0%,0,-5,-2
COc1ccccc1-c1cc(C(=O)N/N=C/c2sccc2C)c2ccccc2n1,2,-4,-1%,2,-7,7
CC(C)(C)C(=O)N1CCN(c2ccc(NC(=O)c3ccc([N+](=O)[O-])o3)cc2)CC1,5,-8,nt,-1,-8,48*
COc1ccc2c(c1)c1c(c(=O)n(Cc3ccccc3)c(=O)n1CC(=O)Nc1cc(C)cc(C)c1)n2C,3,0,-1%,0,2,1
CCOC(=O)c1cc(-c2ccc(OC)cc2)n(CCC(=O)NCCc2ccc(OCC)c(OCC)c2)c1C,6,-4,0%,0,-7,6
CC(=O)c1ccc(N2CCN(C(=O)c3n[nH]c4ccccc34)CC2)cc1,-3,1,-2%,-1,-33*,7
SMILES,TRHR PAM,D1 PAM,Epigenetic derep,TRHR ag,D1 antag,D1 agonist
CN1CCCN(C(=O)CC(c2ccccc2)c2ccccc2)CC1,-1,-4,-6%,-1,8,0
Cc1cc(/C=C2\SC(=S)NC2=O)c(C)[nH]1,-1,6,4%,11,8,33*
CCOC(=O)/C(=C/C=C1\Sc2ccccc2N1CC)C(C)=O,22,0,?,80*,2,219*
Clc1cccc(CNc2cc(-c3ccccc3)nc3nncn23)c1,-5,2,-8%,-1,-5,6
C/C(Cn1cnc([N+](=O)[O-])n1)=N\NC(=O)c1ccccc1,-3,1,-2%,0,-13,3
O=C(C1CCCO1)N1CCN(S(=O)(=O)c2ccc(Cl)cc2)CC1 (centres undefined),0,-9,nt,0,-47*,3
COc1ccc(N2C3=[N+](CC2(C)O)c2ccccc2CC3)cc1 (centres undefined),-3,-2,1%,0,-89*,3
COc1ccccc1NC(=O)c1cc2c(n(-c3ccc(C)cc3)c1=O)CC(C)(C)CC2=O,-7,-1,3%,2,-31*,-2
CCc1ccc(CNC(=O)CN2C(=O)CSc3c2c(C)nn3-c2ccccc2)cc1,-3,-2,0%,1,9,1
Cn1c(NCCCO)nc2c1c(=O)n(Cc1cccc(F)c1)c(=O)n2C,9,1,1%,0,4,0
CSc1ncc(C(=O)NCc2ccc(Cl)cc2)c(C(F)(F)F)n1,11,4,0%,-1,0,-1
N#Cc1c(N)nc(SCc2ccncc2)c(C#N)c1-c1cccs1,-3,-4,0%,0,-34*,4
CCC(C)(C(=O)NC1CCCC1)N(C(=O)c1cnccn1)c1ccccc1 (centres undefined),-1,-5,-1%,1,-45*,5
COc1ccc(NC(=O)CCN2CCN(c3ccccc3F)CC2)c(OC)c1,-8,-26,nt,0,-36*,1
Cc1ccc(CNc2ncnc3c2nnn3C)cc1,-5,2,2%,0,nt,1
O=[N+]([O-])c1cc(Cl)cc(/C=N/Nc2nc3ccccc3s2)c1O,-11,-8,0%,-1,-50*,-1
CC(C)(C)c1ccc(OCCNCc2ccccc2)cc1,13,23,nt,1,10,43*

# Source: PubChem
